Source: PubChem BioAssay
TDP1 inh = qHTS Assay for Inhibitors of Tyrosyl-DNA Phosphodiesterase (TDP1) | recombinant TDP1, AlphaScreen DNA substrate cleavage | Potency, µM (titrated, usually from 130 µM), for inactives: at the highest dose activity change, negative = inhibition, actives largely listed as inhibitors | 350,000 tested, 0.28% active | AID 485290, 2010; further: on the % scale 0 is the no-effect control and ±100 the full control effect; nearly all actives have a fitted effect of over 40% in size
Target sequence (Q9NUW8 whole entry, looked up): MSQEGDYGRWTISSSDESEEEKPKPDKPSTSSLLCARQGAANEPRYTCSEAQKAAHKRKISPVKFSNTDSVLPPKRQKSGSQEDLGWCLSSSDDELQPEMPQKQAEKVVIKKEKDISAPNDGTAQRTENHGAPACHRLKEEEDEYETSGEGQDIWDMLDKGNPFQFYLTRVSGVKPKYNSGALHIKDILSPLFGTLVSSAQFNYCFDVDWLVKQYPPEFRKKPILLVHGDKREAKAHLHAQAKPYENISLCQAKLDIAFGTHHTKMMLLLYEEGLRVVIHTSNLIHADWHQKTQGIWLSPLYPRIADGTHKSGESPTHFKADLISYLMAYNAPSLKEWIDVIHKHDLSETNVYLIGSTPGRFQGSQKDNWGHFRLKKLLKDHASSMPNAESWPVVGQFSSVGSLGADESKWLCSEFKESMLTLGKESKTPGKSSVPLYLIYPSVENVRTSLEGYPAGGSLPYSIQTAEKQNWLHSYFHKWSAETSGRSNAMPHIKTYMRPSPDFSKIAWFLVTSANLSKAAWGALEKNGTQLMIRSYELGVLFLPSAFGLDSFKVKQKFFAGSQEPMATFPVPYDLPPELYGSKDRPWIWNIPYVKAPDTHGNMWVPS
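AlphaScreen read-out: signal falls as enzyme removes the 3' tyrosine-FITC from a 5'-biotinylated DNA oligo (15 nM, 5 min, RT). Enzyme was E. coli-made recombinant Tdp1 at 1 nM, exposed to compound for 15 min beforehand; beads 10 ug/ml, 10 min.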
ClpP mod = qHTS Assay for Activators of ClpP; ATP-dependent Clp protease proteolytic subunit (Bacillus subtilis (strain 168)), P80244; purified B. subtilis ClpP, FRET peptide cleavage, 20 min; Potency, µM (top dose mostly 57.5 µM), inactives show at the highest dose activity change, negative = active; 340,000 tested, 1.9% active; active means well fitted falling curve with a large enough effect; inconclusive means small, poorly fitted or top-dose-only effect; inactive means no such curve, though single readings can be large or run the other way; further: the source files actives as falling curves though it sought activators and does not explain the sign; nearly all actives have a fitted effect of over 65% in size
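Purified B. subtilis ClpP, 10 microg/mL final in Tris/HCl pH8 with KCl, BSA, glycerol and Tween-20, cleaved an Abz/nitrotyrosine-quenched decapeptide. Fluorescence (ex 320, em 430) was read at 0 and 20 min at room temperature. Delta was normalized to 5.8 microM ADEP and DMSO/no-enzyme controls.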
DT40 TDP1 no CPT = qHTS for Inhibitors of human tyrosyl-DNA phosphodiesterase 1 (TDP1): qHTS in cells in absence of CPT; DT40 Tdp1-/- hTDP1 cells, no CPT, ATP luminescence, 48 h; Potency, µM (titrated, usually from 46.2 µM), for inactives: at the highest dose activity change, negative = growth inhibition, usual class: inhibitors; 420,000 tested, 15% active; AID 686978, 2013; further: on the % scale 0 is the no-effect control and ±100 the full control effect; nearly all actives have a fitted effect of over 55% in size
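Seeded 400 DT40-hTDP1 cells/well (vehicle DMSO, no 20 nM CPT); pinned compounds; ≥48 hr at 37 °C; CellTiter-Glo luminescence as viability measure.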
TDP1 cell CPT = qHTS for Inhibitors of human tyrosyl-DNA phosphodiesterase 1 (TDP1): qHTS in cells in presence of CPT | chicken DT40 Tdp1-/-;hTDP1 cells + 20 nM CPT, ATP luminescence, 48 h | Potency, µM (highest dose often 46.2 µM), for the others: at the top dose activity change, negative = growth inhibition, hits mostly inhibitors | 420,000 tested, 12% active | AID 686979, 2013; further: on the % scale 0 is the no-effect control and ±100 the full control effect; nearly all actives have a fitted effect of over 55% in size
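Chicken DT40 Tdp1-/- cells complemented with human TDP1, 400 cells/well, exposed to compounds plus 20 nM camptothecin for at least 48 h at 37 C; viability read as ATP content by CellTiter-Glo luminescence.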
* hit, by the source's call; ? = inconclusive; · = not tested or not shown; [ ] = another dose, or the depositor's remark. An excerpt weighted towards active compounds, which were near 17% of everything screened. Unless noted, the call rests on the fitted dose curve; in most records, active means well fitted curve in the direction sought with a large enough effect; inconclusive means small, poorly fitted or top-dose-only effect, or another doubt; inactive means no such curve, though single readings can be large; an effect the other way counts as inactive or inconclusive. Potency means the concentration at half of the fitted maximal effect.

SMILES	TDP1 inh	ClpP mod	DT40 TDP1 no CPT	TDP1 cell CPT
COC(=O)[C@@H]1CCCN1C(=O)c1c(OC)cc(=O)n2c1CCN(Cc1ccc3c(c1)CCO3)CC2	·	·	-3.5%	27.5%
COC(=O)c1ccc(-c2ccc(OC)c(C3C4C=CCC(C)C4C(=O)N3Cc3ccccc3)c2)cc1 (centres undefined)	7.9%	·	·	·
CCc1sc(C(=O)Nc2nc(-c3ccccn3)cs2)cc1C	4.1%	·	4.11µM*	2.91µM*
COc1ccccc1CN(Cc1cc2cc3c(cc2[nH]c1=O)OCCO3)Cc1nnnn1Cc1ccco1	6.2%	28.2µM*	?	25.9µM*
O=C(CC[C@H]1O[C@@H](n2cnc3c(NC(=O)c4ccccc4)ncnc32)[C@H](O)[C@@H]1O)NCC(F)(F)F	·	?	-7.9%	-12.6%
Clc1cccc(-c2nc3c4ccccc4ccn3c2Cc2ccccc2)c1	·	4.7%	?	?
C=CCn1c(SCC(=O)Nc2ccccc2C)nc(O)cc1=O	1.4%	-1.3%	10.2%	9.1%
COc1ccc(-c2c(C)[nH]n3c(=O)c(Cc4ccccc4)c(C)nc23)cc1OC	8.2%	·	18.4µM*	?
COc1ccc(N2CCN(C(c3cccs3)C(C)NC(=O)C(=O)N3CCCC3)CC2)cc1 (centres undefined)	6.0%	-3.2%	?	16.4µM*
O=C(OCn1ncc(Cl)c(Cl)c1=O)c1ccc(C(F)(F)F)cc1	-8.6%	-5.1%	5.8µM*	2.91µM*
CC1CCc2cc(F)ccc2N1C(=O)CCl (centres undefined)	-1.2%	117.8%	6.51µM*	5.8µM*
COc1cccc(N2CCN(C(=O)C3CCN(C(=O)Nc4ccccc4)CC3)CC2)c1	·	-2.1%	-2.9%	-11.0%
CCN(CC)CCNC(=S)Nc1ccc(F)cc1	-4.9%	·	-1.9%	9.9%
Cc1ccc(N2C(N)=C(C#N)C(c3cccnc3)C3=C2CC(C)(C)CC3=O)cc1 (centres undefined)	5.3%	-4.9%	?	?
O=S1(=O)CCOC[C@H](c2ccccc2)N1Cc1ccc(Cl)c(Cl)c1	·	1.3%	?	?
O=C(CCC1N=C2c3ccccc3N=C(SCc3ccccc3F)N2C1=O)NC1CCCCC1 (centres undefined)	-2.5%	?	18.4µM*	18.4µM*
Cc1ccc(C2C3=C(CCCC3=O)Nc3[nH]c(=S)[nH]c(=O)c32)cc1 (centres undefined)	3.9%	8.6%	-0.5%	-20.5%
CCc1ccc2nc(NC(=O)CCCc3cccs3)sc2c1	·	12.6µM*	?	?
O=P(C(=S)Nc1ccccc1Cl)(c1ccccc1)c1ccccc1	·	-2.0%	14.6µM*	9.2µM*
COc1ccccc1C1CCN(Cc2cccc([N+](=O)[O-])c2)CC1	7.5%	0.4%	?	?
COc1ccccc1-c1noc2ncnc(Nc3cccc(C)c3C)c12	·	-7.7%	?	?
CCCCNC(=O)C1(C)CCCCN1C(=O)c1ccc(C)c(F)c1 (centres undefined)	·	-0.3%	-26.8%	-28.1%
CC(C)(C)n1nnnc1C(c1ccccc1)N1CCN(C/C=C/c2ccccc2)CC1 (centres undefined)	·	-1.1%	?	?
COc1ccc(O)c(/C=N/Nc2nc3ccccc3[nH]2)c1	8.4%	·	1.2%	17.6%
Cc1sc2nc(C3CC3)nc(SCC(=O)N3c4ccccc4CC3C)c2c1C (centres undefined)	2.9%	-5.4%	20.6µM*	16.4µM*
SMILES	TDP1 inh	ClpP mod	DT40 TDP1 no CPT	TDP1 cell CPT
CCc1nc2ccccc2c(C(=O)Nc2ccc(C)cc2)c1C	·	-2.0%	-28.3%	-11.1%
O=S(=O)(NCc1cn2ccsc2n1)c1ccc2c(c1)OCCO2	3.1%	-0.6%	23.1µM*	?
COc1cc(-c2nnc(SCC(=O)N3CCCC3)o2)cc(OC)c1OC	6.3%	-2.0%	-2.4%	-9.2%
c1ccc(Nc2nc(N3CCNCC3)nc(N3CCOCC3)n2)cc1	0.0%	-2.3%	?	?
Cc1ccn2c(NC(=O)c3ccccc3)c(-c3cccs3)nc2c1	4.1%	-1.4%	-7.5%	-31.5%
CCN1C(Nc2ccccc2)=NC[C@@H]1C	·	0.7%	7.6%	10.4%
CCOc1ccc(C(=O)Nc2ccc(N3CCN(C)CC3)cc2)cc1Br	1.9%	17.8µM*	29.1µM*	?
O=C(Nc1ccc(CN2CCOCC2)cc1)c1ccc(-c2cccc([N+](=O)[O-])c2)o1	3.6%	-1.2%	16.4µM*	20.6µM*
COc1ccc(OC)c(C2CC(=O)c3c([nH]c(C(=O)OCC4CCCO4)c3C)C2)c1 (centres undefined)	5.4%	2.5%	5.17µM*	5.8µM*
CC(C)C[C@@H](CO)N1CCN(Cc2cccc(C#N)c2)CCC1=O	·	2.7%	-6.4%	-12.2%
Cc1cccc(Cc2c(C)nc3c(-c4ccccc4)c(C)[nH]n3c2=O)c1	-0.6%	4.3%	3.66µM*	5.8µM*
NNC(=O)c1ccc(COc2cccc3ccccc23)o1	6.8%	-1.5%	?	?
CS(=O)(=O)c1cccc(-c2nnc(NC(=O)c3ccc4ncsc4c3)o2)c1	·	-4.1%	-2.3%	-7.8%
CCCCCCN(C(=O)CCCCCN1C(=O)NC(c2ccc(-c3ccccc3)cc2)C(C(=O)OCc2ccccc2)=C1C)C(C(=O)NCCCC)c1ccc(-c2ccccc2)cc1 (centres undefined)	4.7%	·	·	·
O=C(Nc1nccs1)c1ccc(COc2c(F)c(F)cc(F)c2F)cc1	·	0.6%	?	-20.0%
Cc1cccc(C(=O)Nc2cc3nn(-c4ccc(C(C)C)cc4)nc3cc2C)c1	7.1%	10µM*	·	·
COc1ccc(C(=O)Nc2ccc(N3CCCC3)cc2)cc1Br	-2.9%	?	?	?
Cc1csc2nc(SCC(=O)N3CCN(c4ccccc4)CC3)[nH]c(=O)c12	2.2%[56.1 µM]	0.1%	?	?
Cc1nn(-c2cccc(Cl)c2)c2nc(-c3ccco3)cc(C(=O)O)c12	-7.9%	14.1µM*	-24.9%	-21.1%
C=CCN1C=C2C(=O)C(C)(OC(=O)c3cnc4ccccc4n3)C(=O)C=C2C=C1/C=C/COC (centres undefined)	0.8%[12.3 µM]	-2.1%	16.4µM*	?
CC1=C(C(=O)OCc2ccc3c(c2)OCO3)C(c2ccc(Cl)cc2)NC(=O)N1 (centres undefined)	6.1%	0.1%	2.91µM*	2.31µM*
COc1ccc(Nc2cc(C(=O)NCCCN3CCN(c4ccccc4F)CC3)c3ccccc3n2)c(OC)c1	7.0%	4.4%	16.4µM*	?
